JMJD2A Tudor – inhibitors of human JMJD2A Tudor domain; O75164; AlphaScreen JMJD2A-Tudor / H3K4me3 peptide binding; Potency, µM (doses to about 114 µM), inactives show at the highest dose activity change, negative = inhibition, hits mostly inhibitors; hit rate 4.4% among 390,000; AID 504339; further: on the % scale 0 is the no-effect control and ±100 the full control effect; nearly all actives have a fitted effect of over 50% in size
L3MBTL1 block – inhibitors of human L3MBTL1; Q9Y468; AlphaScreen L3MBTL1–H3K9me1 peptide binding; Potency, µM (top dose mostly 57.1 µM), for inactives: at the highest dose activity, negative = inhibition, hits mostly inhibitors; hit rate 0.66% among 230,000; AID 485360; further: on the % scale 0 is the no-effect control and ±100 the full control effect; nearly all actives have a fitted effect of over 60% in size
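AlphaScreen assay: L3MBTL1 (50 nM final) was preincubated 30 min at room temperature with biotinylated H3(1-15)K9me1 peptide (75 nM final), then 30 min with library compounds; streptavidin donor and nickel chelate acceptor beads (10 ug/mL final) added, 30 min dark.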
BAZ2B inh – blocks human BAZ2B | AlphaScreen BAZ2B-H3K14Ac peptide displacement | Q9UIF8 | Potency, µM (highest dose often 114 µM), for the others: at the highest dose activity change, negative = inhibition, actives largely listed as inhibitors | hit rate 4.4% among 360,000; further: on the % scale 0 is the no-effect control and ±100 the full control effect; nearly all actives have a fitted effect of over 60% in size
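AlphaScreen luminescence quantifies BAZ2B engagement of H3K14Ac peptide; the protein and biotinylated peptide are both at 50 nM final, buffer PBS pH 7.4 with 0.01% Tween-20, all steps at room temperature.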
G9a block – blocks human histone lysine methyltransferase G9a; G9a H3K9 monomethylation, AlphaScreen, 2 h; Potency, µM (doses to about 102 µM), for inactives: at the top dose activity, negative = inhibition, hits mostly inhibitors; hit rate 8.8% among 350,000; further: on the % scale 0 is the no-effect control and ±100 the full control effect; nearly all actives have a fitted effect of over 75% in size
Target sequence (Q96KQ7 913-1193 limits assumed): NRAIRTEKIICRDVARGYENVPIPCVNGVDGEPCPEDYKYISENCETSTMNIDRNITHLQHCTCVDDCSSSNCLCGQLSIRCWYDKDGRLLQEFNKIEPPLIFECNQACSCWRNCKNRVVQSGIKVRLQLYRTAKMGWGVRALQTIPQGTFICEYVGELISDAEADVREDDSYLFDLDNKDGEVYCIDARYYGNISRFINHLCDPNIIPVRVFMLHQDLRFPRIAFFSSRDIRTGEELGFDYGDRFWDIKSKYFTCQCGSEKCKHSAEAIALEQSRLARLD
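Using a bead-based AlphaScreen, monomethylated H3K9 product from 2 h room-temperature reactions (G9a 20 nM, peptide 500 nM, SAM 20 uM) was detected with 0.5 ug/mL rabbit anti-H3K9me1 antibody.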
HP1b binding inh – blocks HP1-beta chromodomain binding to methylated histone tails; AlphaScreen HP1-beta / biotin-H3K9me3 peptide binding; Potency, µM (top dose mostly 114 µM), inactives show at the top dose activity change, negative = inhibition, usual class: inhibitors; hit rate 0.56% among 390,000; further: nearly all actives have a fitted effect of over 70% in size
Target sequence (P83916 whole entry, looked up): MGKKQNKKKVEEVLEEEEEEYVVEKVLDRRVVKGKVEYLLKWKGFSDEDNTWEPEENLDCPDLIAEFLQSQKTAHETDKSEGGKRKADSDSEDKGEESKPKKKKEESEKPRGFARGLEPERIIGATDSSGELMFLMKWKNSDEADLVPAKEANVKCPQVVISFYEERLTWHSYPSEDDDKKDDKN
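HP1-beta protein (50 nM final) preincubated 30 min at room temperature with biotinylated H3(1-18)K9me3 peptide (50 nM) in PBS pH 7.4, 0.01% Tween-20, then compound added for 30 min. AlphaScreen streptavidin donor/nickel chelate acceptor beads (10 ug/mL final), 30 min dark, luminescence read.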
Sfp inh – blocks B. subtilis Sfp PPTase activity; Q9F4F7; Biochemical Sfp PPTase activity, qHTS; Potency, µM, for inactives: largest response in the series, negative = inhibition, usual class: inhibitors; hit rate 3.5% among 310,000; AID 1490;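 further: the enzyme is Sfp with the accession as filed and its product quenches rhodamine fluorescence; 0% = enzyme reaction without inhibitor and -100% = no enzyme wells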
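After 15 min at room temperature with compound, 15 nM Sfp received 5 uM rhodamine-CoA plus 12.5 uM BHQ-2-ybbR (50 mM Hepes pH 7.6, 10 mM MgCl2). Rate came from the fluorescence difference over 30 min, ex 525/em 598 nm.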
Active calls of the source: *; ? = inconclusive; . = no result shown; ! = a repeat was not active; [ ] = remark or other dose. Most compounds without a hit are left out; they make up all but 12% or so of the library. The call rests on the fitted dose curve; in most records, active means well fitted curve in the direction sought with a large enough effect; inconclusive means small, poorly fitted or top-dose-only effect, or another doubt; inactive means no such curve, though single readings can be large; an effect the other way counts as inactive or inconclusive. Potency means the concentration at half of the fitted maximal effect.

SMILES | JMJD2A Tudor | L3MBTL1 block | BAZ2B inh | G9a block | HP1b binding inh | Sfp inh
O=C(CSc1nnc(CNC(=O)c2c(F)cccc2F)o1)NCc1ccco1 | -23% | . | 71µM* | . | 7% | 11%
Cc1ccc(-c2cc(C(=O)N3CCN(c4ncccn4)CC3)c3ccccc3n2)cc1 | -13% | -4% | -35% | 45µM* | 26% | -20%
COc1ccc(N2CCN(C(=O)c3cc(-c4cccs4)nc4ccccc34)CC2)cc1 | ? | -24% | ? | 22µM* | -31% | 10%
O=C(O)c1cc(-c2ccccc2)c(N2CCOCC2)s1 | -14% | . | -4% | 79µM* | 63% | 17%
Cc1cc2oc(C(=O)Nc3nc(-c4ccccc4)ns3)c(C)c2cc1Cl | -5% | . | 0% | -22%[59 µM] | 35% | .
CC(C)(C)C(=O)NNC(=O)c1cnccn1 | ? | . | ? | -125%[59 µM] | 60% | 79µM*
N#C/C(=C/c1ccc(Sc2nc3ccccc3[nH]2)o1)c1cccc(Br)c1 | -19%[11.4 µM] | . | 8% | ? | 49% | 19%
CC(=O)Nc1ccc2nc(CN3CCC(CO)(CCc4ccccc4)CC3)ccc2c1 | 32µM* | -19% | -33% | -39% | 10% | -14%
CC12CCC=CC1C(c1ccc3ccccc3c1C=Cc1ccccc1)N(Cc1ccccc1)C2=O (stereo not given) | -36% | . | . | . | 0% | 0%
COC(=O)[C@@H](NCc1ccc(B(O)O)cc1)C(C)C | -20% | . | . | . | 15% | .
CC(C)C[C@@H]1NC(=O)[C@H](C(C)C)NC(=O)c2cc([N+](=O)[O-])cc(I)c2OCC[C@@H](C(N)=O)NC1=O | -25% | -7% | -35% | 45µM* | 38% | 6%
CCOC(=O)c1ccc(N=Nc2c(C)c(C#N)c(O)[nH]c2=O)cc1 | ? | . | ? | ? | 20% | 2%
Cc1ccc2nc(-c3ccc(C)o3)c(Nc3ccc(F)cc3)n2c1 | -10% | . | . | . | 41% | .
CN(C)C(=O)c1ccc(-c2cc(NCc3ccccc3)ncn2)cc1 | . | . | . | -7%[0.501 µM] | . | 27%
CCC(=O)Nc1cccc(-c2csc(-c3ccccc3)n2)c1 | 1% | 6% | 12% | -10%[2.33 µM] | 29% | -8%
COc1ccc2cc1Oc1ccc(cc1)C[C@H]1c3c(cc4c(c3Oc3cc5c(cc3OC)CCN(C)[C@@H]5C2)OCO4)CCN1C | 35µM* | . | -38% | 11µM*! | ? | 2%
O=C(NNC(=O)C1C2CCCCC21)c1coc(=O)c(Br)c1 (stereo not given) | -22% | . | ? | 45µM* | 29% | 0%
O=C1OCc2ccc(NS(=O)(=O)c3ccc(C(F)(F)F)cc3)cc21 | -11% | . | -1% | 9% | 34% | 11%
CC(C)(C)NC(=O)Cn1nnc(-c2ccc(OCc3c(F)cccc3Cl)cc2)n1 | -28% | 4% | -21% | 30% | 22% | 10%
CC(=O)OC(C(=O)N1CCN(c2ccc(F)cc2)CC1)c1ccccc1 (stereo not given) | -17% | -8% | -9% | -39%[59 µM] | 40% | 8%
COc1cc(C(C#N)N2CCC(c3ccccc3)=N2)ccc1O (stereo not given) | -5% | . | -1% | 10µM* | 23% | 4%
Clc1cnc(N/N=C/c2ccncc2)c(Cl)c1 | -17% | . | -1% | 11% | 22% | 9%
Cc1ccn2c(-c3csc(NCc4ccccc4)n3)c(C)nc2c1 | 56µM* | -3% | 32µM* | 5µM* | ? | ?
Cc1cc2oc(C(=O)Nc3ccc(S(=O)(=O)N4CCCCCC4)cc3)cc(=O)c2cc1C | -9% | . | -5% | 8%[59 µM] | 29% | .
Cc1cccc(N2C(=O)C(CC(=O)Nc3ccccc3)N(C3CCCCC3)C2=O)c1 (stereo not given) | -18% | . | 0% | -4%[59 µM] | 45% | .
SMILES | JMJD2A Tudor | L3MBTL1 block | BAZ2B inh | G9a block | HP1b binding inh | Sfp inh
O=C1N=c2ccccc2=C1c1sc(Nc2ccc(O)cc2)nc1O | ? | . | 56µM* | 79µM* | 21% | 56µM*
O=C(COc1ccc(Cl)cc1Cl)NC(=S)N1CCCc2ccccc21 | 40µM* | . | 79µM* | 10µM* | ? | 56µM*
Cc1c(C(=O)O)sc2nc(/C=C/c3cccc(F)c3)[nH]c(=O)c12 | -3% | . | ? | 3% | 43% | 9%
Cc1nnc(NC(=O)C(C)Sc2nnc(-c3ccco3)n2C)s1 (stereo not given) | -15% | . | 2% | 10%[59 µM] | -7% | 2%
O=C(CSc1nnc2ccccn12)NCCc1ccc(Cl)cc1 | -14% | 5% | -2% | 17% | 46% | 20%
CC(C)(C)C1CCc2onc(C(=O)Nc3sc4c(c3C#N)CCCC4)c2C1 (stereo not given) | -26% | . | -18% | 2.8µM* | -18% | .
CCCC/C=C/C(NC(=O)c1ccc(C(F)(F)F)cc1)c1ccccc1 (stereo not given) | . | . | . | . | . | 25%
CCOc1ccc(NC(=O)c2nn(C)c3c2COc2ccccc2-3)cc1 | 14% | . | 1% | ? | 20% | .
CS(=O)(=O)N(Cc1ccc(Cl)cc1)c1ccc(C(=O)N2CCN(c3ccccc3)CC2)cc1 | 89µM* | . | ? | 7.9µM* | -5% | -15%
NC(N)=Nc1nc(C2COc3ccccc3O2)cs1 (stereo not given) | -32% | -4% | -31% | 6%[59 µM] | -4% | 2%
Cc1cccc(C)c1NCC(=O)N1CCN(Cc2ccccc2)CC1 | 1% | . | 10% | 20%[2.33 µM] | 30% | 10%
COc1ccc(C2CC(=O)Oc3c(C(CCN4CCOCC4)c4ccc5c(c4)OCO5)c(OC)cc(OC)c32)cc1 (stereo not given) | 56µM* | . | . | . | -28% | -16%
CCN(Cc1cc(OC)c(OC)c(OC)c1)C(=S)Nc1cccc(SC)c1 | -7% | -14% | -24% | -9% | 17% | 29%
Cc1ccc(Nc2nc(N3CCOCC3)nc(N3CCOCC3)n2)cc1C | -3% | . | ? | 50µM* | 20% | 6%
COc1cccc(NC(=O)Cn2cc(S(=O)(=O)N3CCCC3)c(S(=O)(=O)N3CCCC3)c2)c1 | -29% | . | 0%[57.1 µM] | -7%[59 µM] | 5% | .
Cc1nc(C)c(CCNC(=O)c2ccccc2)s1 | 1% | 9% | -7% | 10%[59 µM] | 22% | -7%
